Hits are enriched below; roughly 15% of the tested compounds scored in any of these assays.
RORg inh – blocks mouse ROR gamma transcriptional activity. P51450. Drosophila S2 Gal4-RORgamma UAS-luciferase reporter, 20 h. Potency, µM (series often up to 53.6 µM), for inactives: at the highest dose activity change, negative = inhibition, hits mostly inhibitors. actives 5.4% (n = 310,000). AID 2551; also: nearly all actives have a fitted effect of over 60% in size
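Luminescence from a UAS-regulated Photinus luciferase reporter in stably transfected Drosophila Schneider cells is measured; decreased signal marks ROR gamma inhibition. Fusion expression is induced by 700 uM copper sulfate for 20 hr.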
DT40 TDP1 no CPT – qHTS for Inhibitors of human tyrosyl-DNA phosphodiesterase 1 (TDP1): qHTS in cells in absence of CPT; DT40 Tdp1-/- hTDP1 cells, no CPT, ATP luminescence, 48 h; Potency, µM (top dose mostly 46.2 µM), inactives show at the highest dose activity change, negative = growth inhibition, usual class: inhibitors; actives 15% (n = 420,000); also: nearly all actives have a fitted effect of over 55% in size
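A cellular qHTS used chicken DT40 cells lacking endogenous Tdp1 but carrying stably transfected human TDP1. Compounds were applied without camptothecin, and cell growth kinetics were judged by ATP-dependent luminescence after ≥48 hr.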
VP16 counter – inhibits Gal4-VP16 luciferase reporter, ROR gamma counter-screen; Drosophila S2 Gal4-VP16 UAS-luciferase, luminescence, 20 h; Potency, µM (doses to about 53.6 µM), inactives show at the top dose activity, negative = inhibition, most hits filed as inhibitors; actives 3.5% (n = 310,000); AID 2546;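 also: Gal4-VP16 expression switched on by copper sulfate through the metallothionein promoter; nearly all actives have a fitted effect of over 50% in size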
12-LOX inh – blocks human arachidonate 12S-lipoxygenase. actives 1.1% (n = 580,000). purified 12hLO, xylenol orange hydroperoxide absorbance. Potency, µM (doses to about 108 µM), for inactives: at the top dose activity change, negative = inhibition, actives largely listed as inhibitors. P18054. AID 1671190
Target sequence (P18054 whole entry, looked up): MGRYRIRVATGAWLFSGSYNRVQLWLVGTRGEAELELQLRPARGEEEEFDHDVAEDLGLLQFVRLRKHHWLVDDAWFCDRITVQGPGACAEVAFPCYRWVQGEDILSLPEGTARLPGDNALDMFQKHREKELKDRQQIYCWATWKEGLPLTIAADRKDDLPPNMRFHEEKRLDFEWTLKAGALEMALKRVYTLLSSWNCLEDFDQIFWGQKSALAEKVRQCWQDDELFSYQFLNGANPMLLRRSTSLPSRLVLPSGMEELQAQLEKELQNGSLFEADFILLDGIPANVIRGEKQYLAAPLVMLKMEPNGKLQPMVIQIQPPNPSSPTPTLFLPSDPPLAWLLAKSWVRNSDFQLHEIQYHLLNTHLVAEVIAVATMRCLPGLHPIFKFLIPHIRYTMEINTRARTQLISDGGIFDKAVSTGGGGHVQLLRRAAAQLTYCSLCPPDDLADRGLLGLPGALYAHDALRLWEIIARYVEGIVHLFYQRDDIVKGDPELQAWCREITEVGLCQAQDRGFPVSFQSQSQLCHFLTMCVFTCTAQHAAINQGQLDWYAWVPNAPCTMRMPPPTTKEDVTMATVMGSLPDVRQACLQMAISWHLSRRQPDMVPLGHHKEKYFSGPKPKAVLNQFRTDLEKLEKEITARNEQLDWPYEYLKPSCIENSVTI
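Purified human 12hLO (150 nM final) in 25 mM Hepes, 0.01% Triton X-100, pH 7.0 was preincubated 15 min at room temperature with compound. Then 40 uM arachidonic acid was added, 30 min. Hydroperoxide was read by Fe-XO absorbance ratio 573/405 nm.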
ELG1 DNA repair – blocks ELG1-dependent DNA repair in HEK293T cells. HEK293T ELG1-luciferase reporter, luminescence, 16 h; DNA damage induced by 5-fluorouridine. Potency, µM (series often up to 46.1 µM), for inactives: at the highest dose activity change, negative = inhibition, actives largely listed as inhibitors. actives 2.3% (n = 330,000); also: nearly all actives have a fitted effect of over 55% in size
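Cells (2,000 per well) received 5-fluorouridine plus test compound or DMSO and were incubated 16 hr at 37 °C, 5% CO2. Luciferase activity was read by luminescence 30 min after ONE-Glo addition; signal suppression marked inhibition of damage-induced ELG1 function.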
TDP1 cell CPT – growth inhibition of DT40 Tdp1-/-;hTDP1 cells with camptothecin (screen for TDP1 inhibitors). chicken DT40 Tdp1-/-;hTDP1 cells + 20 nM CPT, ATP luminescence, 48 h. Potency, µM (series often up to 46.2 µM), inactives show at the top dose activity change, negative = growth inhibition, actives largely listed as inhibitors. actives 12% (n = 420,000); also: nearly all actives have a fitted effect of over 55% in size
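Chicken DT40 Tdp1-/- cells stably complemented with human TDP1 were seeded at 400 cells/well in medium containing 20 nM camptothecin, exposed to pin-transferred compounds, and grown at 37 °C for at least 48 hr. Viability was read as ATP luminescence.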
Active calls of the source: *; ? = inconclusive; . = no result given; [ ] = another dose, or the depositor's remark. Calls follow the shape of the dose curve; as a rule, active = well fitted curve in the direction sought with a large enough effect; inconclusive = small, poorly fitted or top-dose-only effect, or another doubt; inactive = no such curve, though single readings can be large; an effect the other way counts as inactive or inconclusive. % is scaled to controls: 0 for no effect and ±100 for the full control effect; potency is read from the fitted curve at half-maximal effect.

SMILES	RORg inh	DT40 TDP1 no CPT	VP16 counter	12-LOX inh	ELG1 DNA repair	TDP1 cell CPT
COc1cc2cc(C(=O)N(C)C3CCS(=O)(=O)C3)[nH]c2cc1OC (stereo not drawn)	20µM*	15.8%	2.4%	-4.9%	8.7%	-0.5%
Cc1cccc(S(=O)(=O)N2CN(Cc3ccco3)c3nc4ccccc4nc32)c1	?	?	6.2%	?	6.8%	18.4µM*
Cc1cccc(C(=O)Oc2cccc(OC(=O)c3cccc(C)c3)c2C)c1	.	.	.	3.9%	.	.
CC(=O)c1ccc(N2CCN(c3ncnc4c3c(-c3ccccc3)cn4-c3ccc(Cl)cc3)CC2)cc1	.	?	.	-11.6%	.	?
CCN1CCN(Cc2ccc(NC(=O)c3ccc(C)c(NC(=O)c4csc(-c5ccncc5)n4)c3)cc2C(F)(F)F)CC1	-3.3%	23.1µM*	-4.7%	-9.4%	?	16.4µM*
c1ccc2sc(NN=C3CCCCCC3)nc2c1	3.98µM*	?	?	-27.3%	?	?
O=C1CCCc2[nH]cc(-c3ccccc3)c21	.	.	.	-18.2%	.	.
CNC(=O)NC(=O)CSc1cc(C)c2ccccc2n1	.	.	.	-20.7%	.	.
CCOC(=O)N1CCN(C(=O)COc2cccc3c2CCN(CC)C3=O)CC1	-13.3%	-9.9%	3.7%	0.0%	-1.5%	-7.1%
CCC(=O)Nc1sc2c(c1C(=O)Nc1ccc(Br)cc1)CCCCC2	.	20.6µM*	.	1.1%	.	?
O=C(Nc1cccc(Cl)c1)c1nc[nH]c1C(=O)NCCN(CCNC(=O)c1[nH]cnc1C(=O)Nc1cccc(Cl)c1)CCNC(=O)c1[nH]cnc1C(=O)Nc1cccc(Cl)c1	.	?	.	-10.6%	0.8%	?
CCN(CC)CCN(C(=O)c1ccc2c(c1)CCCC2)c1nc2cc(OC)c(OC)cc2s1	-18.7%	-25.0%	?	.	-14.2%	23.1µM*
CC(=O)c1cn(CC(=O)NCc2ccc(F)cc2)c2ccccc12	.	.	.	61.9%	.	.
O=C(OCC(=O)N1c2ccccc2Sc2ccccc21)c1ccc2c(c1)OCCO2	.	.	.	8.5%	.	.
Cc1ccccc1-n1c(SCCOc2ccccc2Cl)nnc1-c1ccc(C(C)(C)C)cc1	.	.	.	-12.9%	.	.
COc1ccc(-c2ocnc2C(=O)Nc2ccccc2C)cc1OC	.	.	.	-37.1%	.	.
C=C[C@H](CC(C)C)N(Cc1ccccc1)S(=O)(=O)N(Cc1ccccc1)[C@@H](C=C)CC(C)C	.	14.6µM*	.	?	15.7%	13µM*
COc1ccc(C2c3ccc4ccccc4c3Oc3ncn(CCN(C)C)c(=N)c32)cc1 (stereo not drawn)	31.6µM*	20.6µM*	?	0.0%	-11.9%	?
CC1(C(=O)NCc2cccnc2)CCc2cnc(NCc3ccccc3)nc21 (stereo not drawn)	.	.	.	7.6%[176 µM]	.	.
Cc1c(Cl)cccc1-c1ccc(C(=O)Nc2ccc(F)cc2)o1	.	9.2µM*	.	-13.4%	.	11.6µM*
CCn1c(/C=C/c2cc[n+](C)cc2)nc2ccccc21	-29.4%	-4.4%	1.7%	11.2µM*	-4.8%	-16.3%
COc1cc(NC(=O)N2c3ccccc3CC2c2nc(C3CC3)no2)cc(OC)c1 (stereo not drawn)	.	.	.	-15.4%	.	.
CCCn1nc(C(=O)Nc2cccc(OC)c2)c2ccccc2c1=O	.	.	.	-1.9%	.	.
Cc1cc(N2CCCCC2)n2ncc(-c3ccccc3)c2n1	?	29.1µM*	10µM*	0.0%	?	?
CCCCn1c(=O)[nH]c(=O)c2c1nc(-c1ccncc1)n2CCOC	9.2%	-9.0%	4.1%	-5.5%	-16.1%	-0.2%
SMILES	RORg inh	DT40 TDP1 no CPT	VP16 counter	12-LOX inh	ELG1 DNA repair	TDP1 cell CPT
CC(C)c1ccc(NNC(=O)C2CCC2)cc1	19.2%	16.4µM*	1.9%	?	4.0%	9.2µM*
Cc1cc(N2CCN(c3ccc([N+](=O)[O-])c4cccnc34)CC2)c2ccccc2n1	12.6µM*	5.8µM*	7.08µM*	.	?	8.2µM*
CCc1nc2c(OCc3c(C)noc3C)cccn2c1N(C=O)Cc1ccc(OC)cc1	.	14.6µM*	.	-16.3%	.	23.1µM*
O=C(O)COc1cccc(NC(=O)c2ccccc2)c1	?	-14.9%	0.9%	-16.8%	10.0%	-23.9%
COCCCNCc1cc(=O)oc2ccc3ccccc3c12	.	.	.	41.3%	.	.
Cc1ccc(NC(=O)CCCn2c(=O)c3cccn3c3ccccc32)cc1C	.	11.6µM*	.	-12.6%	.	16.4µM*
Cc1cc(OCC(=O)Nc2ccccc2N2CCN(S(C)(=O)=O)CC2)ccc1Cl	.	.	.	17.5%	.	.
O=C(NCc1cccs1)C1=NO[C@@H]2CN(c3cccnc3)C[C@H]12	.	.	.	-2.1%[176 µM]	.	.
CCn1cc(C(=O)NCc2ccc3c(c2)OCO3)c(=O)c2cc(F)c(N3CCN(C(=O)c4ccco4)CC3)cc21	11.0%	10.3µM*	?	?	9.2µM*	11.6µM*
C#CCSc1nncn1C(=O)/C=C/c1ccccc1	-25.2%	?	-4.6%	.	?	13µM*
CCOC(=O)C1=C(COC(=O)COc2ccc(C#N)cc2)NC(=O)NC1C (stereo not drawn)	-1.0%	16.4µM*	0.2%	?	9.1%	9.4%
O=C(CSc1ncnc2c1oc1ccccc12)NCC1CCCO1 (stereo not drawn)	.	-19.2%	.	-7.7%	.	9.1%
Cc1ccccc1C(=O)N1CCC(C(=O)Nc2cccc(S(=O)(=O)N3CCCCC3)c2)CC1	.	?	.	?	-28.0%	?
COc1cccc(-c2cnc(C(O)c3ccc(Cl)c(Cl)c3)[nH]2)c1 (stereo not drawn)	.	?	.	-2.9%	.	20.6µM*
O=C1NC(Cc2ccccc2)c2nc3ccc(Cl)cc3c(=O)n2-c2ccc(Cl)cc21 (stereo not drawn)	.	.	.	-6.5%	7.7%	.
CC(=O)c1sc(NC(=O)C2(F)C(F)(F)C(F)(F)C(F)(F)C(F)(F)C2(F)F)nc1C	3.98µM*	5.8µM*	3.55µM*	-4.5%[57.4 µM]	?	4.11µM*
COc1ccccc1-c1cc(Nc2ccc(N3CCOCC3)cc2)c2onc(C)c2n1	.	.	.	-17.9%[176 µM]	.	.
CCOc1cc(=O)n2c(c1C(=O)N1CCN(C3CCCCC3)CC1)CCCCC2	.	.	.	11.0%	.	.
CCN(CC)S(=O)(=O)c1cccc(-c2nnc(SCCOc3ccc(Cl)cc3)o2)c1	-13.8%	?	-0.9%	-1.1%	20.6µM*	23.1µM*
COc1ccc(C(CNC(=O)c2cc3ccccc3o2)N2CCCC2)cc1 (stereo not drawn)	.	?	.	-17.7%	0.0%	?

High-throughput results as filed in PubChem BioAssay.
